Only a selection was taken, and the strongest signals are over-represented in it overall.
Key:
Assay in all cases: glycan array binding signal (z-score within array); higher = stronger binding
Details in all cases: glycan notation: IUPAC condensed, linker removed
[1] = target: Fuc(a1-2)Gal(b1-3)GalNAc
Procedure, shortened: (§1)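 The binding signal is a Z-score computed within each array. Data were drawn from 3228 arrays in the Consortium for Functional Glycomics database, restricted to those with a known protein sequence. Scores were averaged over arrays of the same protein sequence at different concentrations or buffers, and over linkers, and negative values can be taken as non-binding.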

[2] = target: Fuc(a1-2)Gal(b1-3)GalNAc(a1-3)[Fuc(a1-2)]Gal(b1-4)Glc
Procedure, shortened: as §1

[3] = target: Fuc(a1-2)Gal(b1-4)GlcNAc(b1-2)Man(a1-3)[Fuc(a1-2)Gal(b1-4)GlcNAc(b1-2)Man(a1-6)]Man(b1-4)GlcNAc(b1-4)GlcNAc
Procedure, shortened: as §1

[4] = target: Fuc(a1-2)Gal(b1-4)GlcNAc(b1-3)[Fuc(a1-3)[Gal(b1-4)]GlcNAc(b1-6)]Gal(b1-4)Glc
Procedure, shortened: as §1

[5] = target: Fuc(a1-2)Gal(b1-4)GlcNAc(b1-6)GalNAc
Procedure, shortened: as §1

[6] = target: Fuc(a1-2)Gal(b1-4)[Fuc(a1-3)]GlcNAc(b1-3)GalNAc
Procedure, shortened: as §1

[7] = target: Fuc(a1-2)Gal3S(b1-4)GlcNAc
Procedure, shortened: as §1

[8] = target: Fuc(a1-2)[Gal(a1-3)]Gal(b1-4)GlcNAc(b1-2)Man
Procedure, shortened: as §1

[9] = target: Fuc(a1-2)[Gal(a1-3)]Gal(b1-4)[Fuc(a1-3)]Glc
Procedure, shortened: as §1

[10] = target: Fuc(a1-2)[GalNAc(a1-3)]Gal(b1-3)GlcNAc(b1-6)GalNAc
Procedure, shortened: as §1

[11] = target: Fuc(a1-2)[GalNAc(a1-3)]Gal(b1-4)GlcNAc(b1-2)Man(a1-3)[Fuc(a1-2)[GalNAc(a1-3)]Gal(b1-4)GlcNAc(b1-2)Man(a1-6)]Man(b1-4)GlcNAc(b1-4)[Fuc(a1-6)]GlcNAc
Procedure, shortened: as §1

[12] = target: Fuc(a1-3)[Gal(b1-4)]GlcNAc(b1-2)Man(a1-3)[Fuc(a1-3)[Gal(b1-4)]GlcNAc(b1-2)Man(a1-6)]Man(b1-4)GlcNAc(b1-4)[Fuc(a1-6)]GlcNAc
Procedure, shortened: as §1

[13] = target: Fuc(a1-3)[Gal(b1-4)]GlcNAc6S
Procedure, shortened: as §1

[14] = target: Gal(a1-3)Gal(b1-4)GlcNAc(b1-2)Man(a1-3)[Gal(a1-3)Gal(b1-4)GlcNAc(b1-2)Man(a1-6)]Man(b1-4)GlcNAc(b1-4)GlcNAc
Procedure, shortened: as §1

[15] = target: Gal(a1-3)Gal(b1-4)[Fuc(a1-3)]GlcNAc
Procedure, shortened: as §1

[16] = target: Gal(a1-3)GalNAc
Procedure, shortened: as §1

[17] = target: Gal(a1-3)[Gal(a1-4)]Gal(b1-4)GlcNAc
Procedure, shortened: as §1

[18] = target: Gal(a1-4)Gal(b1-4)GlcNAc(b1-3)Gal(b1-4)Glc
Procedure, shortened: as §1

[19] = target: Gal(b1-3)GalNAc(b1-3)Gal
Procedure, shortened: as §1

[20] = target: Gal(b1-3)GlcNAc(b1-2)Man
Procedure, shortened: as §1

[21] = target: Gal(b1-3)GlcNAc(b1-2)[Gal(b1-3)GlcNAc(b1-6)]Man(a1-6)[Gal(b1-3)GlcNAc(b1-2)Man(a1-3)]Man(b1-4)GlcNAc(b1-4)GlcNAc
Procedure, shortened: as §1

[22] = target: Gal(b1-3)GlcNAc(b1-3)Gal(b1-4)GlcNAc(b1-3)Gal(b1-4)GlcNAc(b1-2)[Gal(b1-3)GlcNAc(b1-3)Gal(b1-4)GlcNAc(b1-3)Gal(b1-4)GlcNAc(b1-6)]Man(a1-6)[Gal(b1-3)GlcNAc(b1-3)Gal(b1-4)GlcNAc(b1-3)Gal(b1-4)GlcNAc(b1-2)Man(a1-3)]Man(b1-4)GlcNAc(b1-4)[Fuc(a1-6)]GlcNAc
Procedure, shortened: as §1

[23] = target: Gal(b1-3)GlcNAc(b1-3)Gal(b1-4)GlcNAc(b1-6)[Gal(b1-3)GlcNAc(b1-3)]Gal(b1-4)Glc
Procedure, shortened: as §1

[24] = target: Gal(b1-3)[Fuc(a1-4)]GlcNAc(b1-2)Man(a1-3)[Gal(b1-3)[Fuc(a1-4)]GlcNAc(b1-2)Man(a1-6)]Man(b1-4)GlcNAc(b1-4)[Fuc(a1-6)]GlcNAc
Procedure, shortened: as §1

[25] = target: Gal(b1-4)GalNAc(b1-3)[Fuc(a1-2)]Gal(b1-4)GlcNAc
Procedure, shortened: as §1

[26] = target: Gal(b1-4)GlcNAc(b1-2)Man
Procedure, shortened: as §1

[27] = target: Gal(b1-4)GlcNAc(b1-2)Man(a1-6)Man(b1-4)GlcNAc(b1-4)GlcNAc
Procedure, shortened: as §1

[28] = target: Gal(b1-4)GlcNAc(b1-2)[Gal(b1-4)GlcNAc(b1-6)]Man(a1-6)[GlcNAc(b1-4)][Gal(b1-4)GlcNAc(b1-2)[Gal(b1-4)GlcNAc(b1-4)]Man(a1-3)]Man(b1-4)GlcNAc(b1-4)[Fuc(a1-6)]GlcNAc
Procedure, shortened: as §1

[29] = target: Gal(b1-4)GlcNAc(b1-3)Gal(b1-4)GlcNAc(b1-2)Man(a1-3)[Gal(b1-4)GlcNAc(b1-3)Gal(b1-4)GlcNAc(b1-2)Man(a1-6)]Man(b1-4)GlcNAc(b1-4)GlcNAc
Procedure, shortened: as §1

[30] = target: Gal(b1-4)GlcNAc(b1-3)Gal(b1-4)GlcNAc(b1-3)Gal(b1-4)GlcNAc
Procedure, shortened: as §1

[31] = target: Gal(b1-4)GlcNAc(b1-3)Gal(b1-4)GlcNAc(b1-3)Gal(b1-4)GlcNAc(b1-3)Gal(b1-4)GlcNAc(b1-3)Gal(b1-4)GlcNAc(b1-2)Man(a1-3)[Gal(b1-4)GlcNAc(b1-3)Gal(b1-4)GlcNAc(b1-3)Gal(b1-4)GlcNAc(b1-3)Gal(b1-4)GlcNAc(b1-3)Gal(b1-4)GlcNAc(b1-2)Man(a1-6)]Man(b1-4)GlcNAc(b1-4)GlcNAc
Procedure, shortened: as §1

B1: GS7807Q-bfa-507-19-507 (Bacteroides fragilis) (protein)
chain: ASCNKFDDLNTNPDAATKVTAPMLATKLILNITQQGSAKNFVYHSMLSKQIAWSENASDEQYNLFGRTDFDGYTILTNCQKMVDAANEGDKDSYAALAKFMKAYKLFYKSLEVGDIPYSDALKGEEGVQKPKYDTQKEVMRQVLEDLEEAYTLFSSGSDFDGDPIFGGDTENWKKTVVAFELKVLTHLCKKDTDADLKVKERFARLVSSGSLMTSNADNFQLVYSNKAGQLYPFYYTQNKHSDYLMMSSVIIDNLKKFNDYRMFYYASPAKAQTDKGIKDSEWDAYLSIDPSDSYSNISVLYGKGEFCLANLRYTRVPEGEPLMRLSYAEQNFILAEGAVRGWISEDASTYYKKGIEASMNFIADNTPDKEEYTHGRTITQEYIQEYLAQPVIQLSGDKEKDLEMILLQRYLASFLQHPYDAYYDYRRTGYPVLPINPSTNLNTEKNKIPTRWMYPEAEFSYNPDNANEAVQRQYNGSDDVNKLMWILQ
In the case of B1, the “glycan array binding signal (z-score)” value [1] is reported as -1.06, the “glycan array binding signal (z-score)” value [2] is reported as -0.063 and the “glycan array binding signal (z-score)” value [3] is reported as 6.11. For the same binder, the “glycan array binding signal (z-score)” value [4] was 0.636, the “glycan array binding signal (z-score)” value [5] was 4.43 and the “glycan array binding signal (z-score)” value [6] was 1.5. For the same binder, the “glycan array binding signal (z-score)” value [7] was -0.3, the “glycan array binding signal (z-score)” value [8] was -0.226 and the “glycan array binding signal (z-score)” value [9] was 1.42. For the same binder, the “glycan array binding signal (z-score)” value [10] was -0.083, the “glycan array binding signal (z-score)” value [11] was -0.243 and the “glycan array binding signal (z-score)” value [12] was -0.03. For the same binder, the “glycan array binding signal (z-score)” value [13] was -1.03, the “glycan array binding signal (z-score)” value [14] was 3.33 and the “glycan array binding signal (z-score)” value [15] was 0.431. For the same binder, the “glycan array binding signal (z-score)” value [16] was -0.197, the “glycan array binding signal (z-score)” value [17] was 0.361 and the “glycan array binding signal (z-score)” value [18] was -0.723. For the same binder, the “glycan array binding signal (z-score)” value [19] was 0.094, the “glycan array binding signal (z-score)” value [20] was -0.443 and the “glycan array binding signal (z-score)” value [21] was 0.94. The “glycan array binding signal (z-score)” value [22] was 3.08, the “glycan array binding signal (z-score)” value [23] was 3.63 and the “glycan array binding signal (z-score)” value [24] was 3.07. For the same binder, the “glycan array binding signal (z-score)” value [25] was 0.8, the “glycan array binding signal (z-score)” value [26] was 0.859 and the “glycan array binding signal (z-score)” value [27] was 0.767. For the same binder, the “glycan array binding signal (z-score)” value [28] was -0.993, the “glycan array binding signal (z-score)” value [29] was 3.08 and the “glycan array binding signal (z-score)” value [30] was 0.693. The “glycan array binding signal (z-score)” value [31] was -0.15.

Source: the supplement of paper PMC8728848
